Assay outcomes as filed in PubChem BioAssay.
G9a block: blocks human histone lysine methyltransferase G9a | G9a H3K9 monomethylation, AlphaScreen, 2 h | Potency, µM (doses to about 102 µM), without a hit: top-dose activity, negative = inhibition, actives largely listed as inhibitors | hit rate 8.8% among 350,000; further: potency means the concentration at half of the fitted maximal effect; on the % scale 0 is the no-effect control and ±100 the full control effect; nearly all actives have a fitted effect of over 75% in size
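G9a (20 nM) was preincubated 15 min with compound, then reacted 2 h at room temperature with 500 nM biotin-H3K9 peptide and 20 µM SAM. Monomethyl-H3K9 detected by AlphaScreen using anti-H3K9me1 antibody.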
PI5P4Ka inh: blocks human PI5P4K alpha kinase activity. P48426. PI5P4Kalpha enzyme, ADP-Glo luminescence, 60 min; hits give low values. max response, %. hit rate 1.2% among 330,000; active means max response of -50% or lower; inconclusive means between -30% and -50%; inactive means -30% or higher; further: value at the top dose of about 77 µM; on the % scale 0 is the no-effect control and ±100 the full control effect
Target sequence (P48426 whole entry, looked up): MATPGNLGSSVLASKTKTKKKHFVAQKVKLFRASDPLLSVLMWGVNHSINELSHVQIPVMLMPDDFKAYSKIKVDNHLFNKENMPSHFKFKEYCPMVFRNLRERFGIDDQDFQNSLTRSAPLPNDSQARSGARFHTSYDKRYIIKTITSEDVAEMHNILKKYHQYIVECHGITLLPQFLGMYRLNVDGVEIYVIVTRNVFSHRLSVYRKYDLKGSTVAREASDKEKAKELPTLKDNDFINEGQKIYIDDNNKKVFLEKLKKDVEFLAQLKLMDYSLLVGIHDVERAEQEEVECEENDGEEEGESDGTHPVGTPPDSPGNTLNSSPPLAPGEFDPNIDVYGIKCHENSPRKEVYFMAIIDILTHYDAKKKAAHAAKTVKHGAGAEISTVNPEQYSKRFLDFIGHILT
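Enzyme plus substrate dispensed, test compounds pinned in, then ATP (5 microM final) added. After 60 min at RT, ADP-Glo reagent 1 for 45 min and reagent 2 for 30 min preceded luminescence imaging.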
BAZ2B block: blocks human BAZ2B. AlphaScreen BAZ2B-H3K14Ac peptide displacement. Q9UIF8. hit rate 4.4% among 360,000. Potency, µM (titrated, usually from 114 µM), for inactives: at the highest dose activity change, negative = inhibition, most hits filed as inhibitors; further: potency means the concentration at half of the fitted maximal effect; on the % scale 0 is the no-effect control and ±100 the full control effect; nearly all actives have a fitted effect of over 60% in size
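Inhibition is scored as reduced AlphaScreen emission. The BAZ2B/b-H3(5-23)K14Ac complex (50 nM each) in PBS pH 7.4, 0.01% Tween-20 meets compound (up to 110 uM) for 30 min at RT before bead addition.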
JMJD2A Tudor inh: blocks the human JMJD2A Tudor domain. AlphaScreen JMJD2A-Tudor / H3K4me3 peptide binding. Potency, µM (titrated, usually from 114 µM), inactives show at the highest dose activity change, negative = inhibition, usual class: inhibitors. hit rate 4.4% among 390,000. AID 504339; further: potency means the concentration at half of the fitted maximal effect; on the % scale 0 is the no-effect control and ±100 the full control effect; nearly all actives have a fitted effect of over 50% in size
HP1b chromo inh: blocks HP1-beta chromodomain binding to methylated histone tails; hit rate 0.56% among 390,000; AlphaScreen HP1-beta / biotin-H3K9me3 peptide binding; Potency, µM (titrated, usually from 114 µM), for the others: at the highest dose activity change, negative = inhibition, most hits filed as inhibitors; P83916; further: potency means the concentration at half of the fitted maximal effect; nearly all actives have a fitted effect of over 70% in size
Target sequence (P83916 whole entry, looked up): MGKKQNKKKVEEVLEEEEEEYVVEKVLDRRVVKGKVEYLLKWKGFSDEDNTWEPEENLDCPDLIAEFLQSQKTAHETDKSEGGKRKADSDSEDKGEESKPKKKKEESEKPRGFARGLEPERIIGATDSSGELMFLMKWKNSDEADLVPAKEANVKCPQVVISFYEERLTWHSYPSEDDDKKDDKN
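HP1-beta protein (50 nM final) preincubated 30 min at room temperature with biotinylated H3(1-18)K9me3 peptide (50 nM) in PBS pH 7.4, 0.01% Tween-20, then compound added for 30 min. AlphaScreen streptavidin donor/nickel chelate acceptor beads (10 ug/mL final), 30 min dark, luminescence read.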
L3MBTL1 inh: blocks human L3MBTL1 | Q9Y468 | AlphaScreen L3MBTL1–H3K9me1 peptide binding | Potency, µM (doses to about 57.1 µM), for inactives: at the highest dose activity, negative = inhibition, hits mostly inhibitors | hit rate 0.66% among 230,000; further: potency means the concentration at half of the fitted maximal effect; on the % scale 0 is the no-effect control and ±100 the full control effect; nearly all actives have a fitted effect of over 60% in size
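Displacement of a biotinylated histone H3(1-15) peptide monomethylated at Lys9 (75 nM) from L3MBTL1 (50 nM) was measured by AlphaScreen after a 30 min room-temperature compound incubation; cefsulodin titration served as intraplate control.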
Starred values were filed as active, the others as inactive; [ ] = remark or other dose. Most compounds without a hit are left out; they make up all but 11% or so of the library. Unless noted, the call rests on the fitted dose curve; in most records, active means well fitted inhibition curve with a large enough effect; inconclusive means small, poorly fitted or top-dose-only effect; inactive means no such curve, though single readings can be large or run the other way.

What do the screens show for `COc1ccccc1N1CCN(C(=O)c2oc3ccc(F)cc3c2C)CC1`?
G9a block: -10.8%[59 µM]; PI5P4Ka inh: 4.3; BAZ2B block: -4.2%; JMJD2A Tudor inh: -14.4%; HP1b chromo inh: 23.0%; L3MBTL1 inh: -0.3%

Results for CC(=O)c1ccc(-n2c(CCC(=O)O)ccc2-c2ccc(Cl)cc2)cc1 ?
G9a block: 39.8µM*; PI5P4Ka inh: -1.9; BAZ2B block: inconclusive; JMJD2A Tudor inh: -30.6%; HP1b chromo inh: -3.8%

What do the screens show for `CC(=O)c1ccc(N2C(=O)N(Cc3ccccc3C#N)c3ccccc3S2(=O)=O)cc1`?
G9a block: 5.6%[59 µM]; BAZ2B block: -0.2%; JMJD2A Tudor inh: -8.7%; HP1b chromo inh: 31.9%

What do the screens show for `Cc1n[nH]c(=S)n1/N=C/c1c(O)ccc2ccccc12`?
PI5P4Ka inh: -7.3; BAZ2B block: -12.7%; JMJD2A Tudor inh: inconclusive; HP1b chromo inh: 43.2%; L3MBTL1 inh: -4.7%

Results for C=CCN1C=CC(=CC=C(C#N)C#N)C=C1 ?
G9a block: inconclusive; PI5P4Ka inh: -6.2; BAZ2B block: -37.2%; JMJD2A Tudor inh: -11.8%; HP1b chromo inh: 11.2%; L3MBTL1 inh: -18.2%

How did CC(C)(CNS(=O)(=O)c1cccs1)N1CCOCC1 do in these assays?
PI5P4Ka inh: 4.2; JMJD2A Tudor inh: 8.3%; HP1b chromo inh: 18.8%[57 µM]; L3MBTL1 inh: 8.9%

What do the screens show for `Cc1ccccc1/C=N/n1c(-c2ccccn2)n[nH]c1=S`?
G9a block: 0.891µM*; PI5P4Ka inh: -2.9; BAZ2B block: 8.91µM*; JMJD2A Tudor inh: 3.16µM*; HP1b chromo inh: -16.0%; L3MBTL1 inh: 22.4µM*

Results for O=C(CCCCl)NC(=S)Nc1ccc(CN2CCOCC2)cc1 ?
G9a block: 50.1µM*; PI5P4Ka inh: 0.0; BAZ2B block: -18.9%; JMJD2A Tudor inh: 3.9%; HP1b chromo inh: 36.6%; L3MBTL1 inh: -0.6%

What do the screens show for `Cc1cccc(NC(=O)CSc2cc(C(=O)c3nccn3C)c3ccccc3n2)c1`?
G9a block: 12.6µM*; PI5P4Ka inh: -3.9; BAZ2B block: -6.0%; JMJD2A Tudor inh: inconclusive; HP1b chromo inh: 20.4%; L3MBTL1 inh: 1.5%

What do the screens show for `COc1cc(NC(=O)CSc2nc(-c3ccco3)cc(C(F)(F)F)n2)cc(OC)c1OC`?
G9a block: 2.2%[59 µM]; BAZ2B block: 1.8%; JMJD2A Tudor inh: 5.5%; HP1b chromo inh: 43.6%

What do the screens show for `O=[N+]([O-])c1cc([N+](=O)[O-])c(Oc2c(F)cccc2F)cc1NN1CCCCC1`?
G9a block: -47.9%; PI5P4Ka inh: 0.1; BAZ2B block: inconclusive; JMJD2A Tudor inh: inconclusive; HP1b chromo inh: inconclusive; L3MBTL1 inh: -7.3%

Results for COc1ccc([N+](=O)[O-])cc1NC(=O)CC1SC(=Nc2cccc(C)c2C)N(/N=C/c2cccc(OC)c2OC)C1=O (centres undefined) ?
G9a block: 35.5µM*; PI5P4Ka inh: -1.1; BAZ2B block: -22.3%; JMJD2A Tudor inh: -29.0%; HP1b chromo inh: -14.3%; L3MBTL1 inh: -7.3%

What do the screens show for `Cc1ccoc1C(=O)NCCNC(=O)c1occc1C`?
G9a block: -12.4%; PI5P4Ka inh: 0.8; BAZ2B block: 10.9%; JMJD2A Tudor inh: -17.7%; HP1b chromo inh: 18.1%; L3MBTL1 inh: -5.4%

How did O=C(COC(=O)Cc1ccc(F)cc1)NCc1ccco1 do in these assays?
G9a block: inconclusive; PI5P4Ka inh: -2.1; BAZ2B block: 50.1µM*; JMJD2A Tudor inh: -15.0%; HP1b chromo inh: 54.5%; L3MBTL1 inh: inconclusive

How did Cc1ccc(S(=O)(=O)Cc2ccc(C(=O)O)o2)cc1 do in these assays?
G9a block: 12.6µM*; PI5P4Ka inh: -25.7; BAZ2B block: 50.1µM*; JMJD2A Tudor inh: 44.7µM*; HP1b chromo inh: -68.3%

Results for Cc1cc(CNC(=O)CC2C(=O)NCCN2Cc2ccccc2C(F)(F)F)nn1C (centres undefined) ?
G9a block: inconclusive; PI5P4Ka inh: 1.0; BAZ2B block: -2.7%; JMJD2A Tudor inh: -13.1%; HP1b chromo inh: 41.7%; L3MBTL1 inh: -2.0%

Results for O=C(NCc1ccco1)C1CCN(C(=O)N2CCOc3ccccc32)CC1 ?
G9a block: 2.3%[59 µM]; BAZ2B block: 3.4%; JMJD2A Tudor inh: -7.9%; HP1b chromo inh: 36.2%

Results for CCOC(=O)CSc1nnc(N)s1 ?
G9a block: 17.8µM*; PI5P4Ka inh: 1.5; BAZ2B block: -4.3%; JMJD2A Tudor inh: 56.2µM*; HP1b chromo inh: 17.8%; L3MBTL1 inh: -3.7%

How did COCCCNC(=O)CSc1ccsc1[N+](=O)[O-] do in these assays?
G9a block: -44.9%; PI5P4Ka inh: -20.3; BAZ2B block: -24.7%; JMJD2A Tudor inh: -12.4%; HP1b chromo inh: 32.5%; L3MBTL1 inh: -7.3%

Results for COCCOC(=O)C1=C(C)NC(SCC(=O)NC(C)(C)C)=C(C#N)C1c1ccco1 (centres undefined) ?
G9a block: -9.4%[59 µM]; PI5P4Ka inh: -1.3; BAZ2B block: -4.3%; JMJD2A Tudor inh: 89.1µM*; HP1b chromo inh: 27.3%; L3MBTL1 inh: -0.7%

What do the screens show for `COc1ccc2oc(=O)c(C(=O)NCCc3c(C)[nH]c4ccc(Br)cc34)cc2c1`?
G9a block: -6.8%[59 µM]; BAZ2B block: -23.5%; JMJD2A Tudor inh: -9.7%; HP1b chromo inh: 9.6%

What do the screens show for `CCN(CC)c1ccc(C2CC(=O)NC3=C2C(=O)CC(C)(C)C3)cc1` (centres undefined)?
G9a block: 50.1µM*; PI5P4Ka inh: -0.6; BAZ2B block: -32.7%; JMJD2A Tudor inh: -19.0%; HP1b chromo inh: 6.8%; L3MBTL1 inh: -5.4%

What do the screens show for `S=c1nn[nH]c2ccccc12`?
PI5P4Ka inh: -5.9; JMJD2A Tudor inh: 11.2µM*; HP1b chromo inh: -13.1%

How did Cc1nc2scc(-c3cccs3)c2c(=O)n1CC(=O)O do in these assays?
G9a block: -3.1%[59 µM]; PI5P4Ka inh: -3.6; BAZ2B block: 6.0%; JMJD2A Tudor inh: 0.4%; HP1b chromo inh: 36.7%

Results for O=S(=O)(Nc1cccc(-c2ccc(N3CCOCC3)nn2)c1)c1ccc(F)c(C(F)(F)F)c1 ?
G9a block: -2.7%[59 µM]; BAZ2B block: -7.2%; JMJD2A Tudor inh: -34.2%; HP1b chromo inh: 21.7%[57 µM]

What do the screens show for `[O-]/[N+](=C/c1ccc(F)cc1)c1ccc(Cl)cc1`?
G9a block: 11.2µM*; PI5P4Ka inh: -9.9; BAZ2B block: -33.1%; JMJD2A Tudor inh: -23.0%; HP1b chromo inh: 4.5%

How did N/C(=N\OC(=O)c1ccc(Cl)cc1Cl)c1ccccn1 do in these assays?
G9a block: 89.1µM*; PI5P4Ka inh: -11.4; BAZ2B block: 0.8%; JMJD2A Tudor inh: -17.5%; HP1b chromo inh: 18.4%; L3MBTL1 inh: 10.8%

How did COc1cc(/C=N/Nc2cccc3cccnc23)cc(OC)c1O do in these assays?
G9a block: 10µM*; PI5P4Ka inh: -4.3; BAZ2B block: 28.2µM*; JMJD2A Tudor inh: inconclusive; HP1b chromo inh: inconclusive

Results for COCCCNC(=O)C1CCN(C(=O)c2cc3sccc3n2Cc2ccc(F)cc2)CC1 ?
G9a block: 3.7%; BAZ2B block: 1.9%; JMJD2A Tudor inh: -12.5%; HP1b chromo inh: 21.0%

Results for CCCCN(CCCC)C(=O)c1cc(Cl)ccc1[N+](=O)[O-] ?
G9a block: 6.7%[59 µM]; PI5P4Ka inh: 7.9; BAZ2B block: -9.5%; JMJD2A Tudor inh: -8.1%; HP1b chromo inh: 8.4%; L3MBTL1 inh: 2.7%

Results for COc1ccc(C(=O)NC(=S)N(C)C2CCCCC2)cc1 ?
G9a block: 79.4µM*; PI5P4Ka inh: inconclusive; BAZ2B block: -37.4%; JMJD2A Tudor inh: -11.0%; HP1b chromo inh: 41.0%
